# “And” between values parts separate entries of the source, which are not always exact repeats. Equal values may be shown once. A number with no mark means an inactive call. Records with an inconclusive call do not appear. A call without a number means that no potency is given here. The source made the active and inactive calls. Unless noted, calls come from the whole dose curve; as a rule, active = well fitted curve in the direction sought with a large enough effect in the repeat runs; inconclusive = weak or mixed curves; inactive = no such curve, though single readings can be large; an effect the other way counts as inactive or inconclusive.
# Experiments:
# [1] = qHTS assay to identify small molecule agonists of H2AX (AID 1224845; active = well fitted activation curve with a large enough effect in the signal ratio in the repeat runs, not every such curve was filed as active; the % refers to the signal ratio)
# Summary of the method: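 Phospho-H2AX Ser139 measured by HTRF (ex 320 nm; em 665 and 620 nm) after 24 hr antibody incubation. Compounds, 15 concentrations, 0.76% DMSO, were applied to CHO-K1 cells for 3hr at 37C before lysis.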
# [2] = qHTS assay to identify small molecule agonists of the hypoxia (HIF-1) signaling pathway (AID 1224846; active = well fitted activation curve with a large enough effect in the signal ratio in the repeat runs, not every such curve was filed as active; the % refers to the signal ratio)
# Summary of the method: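 Hypoxia-pathway activation was scored as increased beta-lactamase from an HRE-controlled reporter in ME-180 cells; plated at 2,000 cells per well with 0.5% dialyzed FBS, they were exposed 17 hrs to compounds and then given CCF4-AM.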
# [3] = qHTS assay to identify small molecule agonists of H2AX - cell viability counter screen (AID 1224847; calls by dose curve;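 note: wild-type CHO-K1 cells; top concentration of the series differs between compounds; nearly all actives have a fitted effect of over 30% in size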)
# Summary of the method: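 For this counter screen, overnight-attached CHO-K1 cells received test compounds (15 concentrations, 0.76% DMSO final); 3 hr later at 37C, CellTiter-Glo reagent was added and luminescence recorded after 30 min at room temperature.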
# [4] = qHTS RealTime-Glo MT Cell Viability Assay in HepG2 cells - 24 hour (AID 1224867); note: nearly all actives have a fitted effect of over 50% in size
# Summary of the method: (§1)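 Tox21 10K library screened in qHTS format on HepG2 cells carrying RealTime-Glo reagents. Compounds were added after a 5 h preincubation, and the luminescent signal from continuous culture was measured repeatedly during 40 h treatment.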
# [5] = qHTS RealTime-Glo MT Cell Viability Assay in HEK293 cells - 32 hour (AID 1224868); note: top concentration of the series differs between compounds; nearly all actives have a fitted effect of over 50% in size
# Summary of the method: (§2)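 Luminescence generated by NanoLuc from substrate produced by living HEK293 cells served as the viability signal. Each value reflects the reading at its stated time point during continuous 40 h compound exposure at 37 C.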
# [6] = qHTS RealTime-Glo MT Cell Viability Assay in HepG2 cells - 40 hour (AID 1224870); note: nearly all actives have a fitted effect of over 50% in size
# Summary of the method: (§3)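 Real-time viability: cells seeded at 600 per well together with NanoLuc and cell-permeant prosubstrate, compounds added after 5 h incubation. Luminescence tracked at 0, 8, 16, 24, 32 and 40 h of exposure.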
# [7] = A CellTox Green Cytotoxicity Assay to monitor cytotoxicity in HEK293 cells - 40 hour (AID 1224871); note: nearly all actives have a fitted effect of over 45% in size
# Summary of the method: (§4)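 Seeding of HEK293 cells together with cytotoxicity dye preceded a 5 h incubation at 37 C/5% CO2. Test compounds in DMSO were then added and fluorescence monitored across 40 h.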
# [8] = qHTS RealTime-Glo MT Cell Viability Assay in HEK293 cells - 16 hour (AID 1224872); note: top concentration of the series differs between compounds; nearly all actives have a fitted effect of over 50% in size
# Summary of the method: as §2
# [9] = qHTS RealTime-Glo MT Cell Viability Assay in HepG2 cells - 8 hour (AID 1224873); note: nearly all actives have a fitted effect of over 55% in size
# Summary of the method: as §3
# [10] = qHTS RealTime-Glo MT Cell Viability Assay in HEK293 cells - 40 hour (AID 1224874); conditions: RealTime-Glo luminescence; max response: active compounds read low; note: nearly all actives have a fitted effect of over 50% in size
# Summary of the method: (§5)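 Tox21 screen in HEK293 using RealTime-Glo MT chemistry, with cells and reagent co-dispensed. Luminescence proportional to viable cell number was captured at intervals during 40 h compound exposure at 37 C.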
# [11] = A CellTox Green Cytotoxicity Assay to monitor cytotoxicity in HepG2 cells - 16 hour (AID 1224876); note: nearly all actives have a fitted effect of over 45% in size
# Summary of the method: (§6)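 Nonlytic assay: viable cells exclude the dye, so fluorescence scales with cell death. HepG2 at 600 cells/well, compounds added after 5 h, signal read across 40 h.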
# [12] = qHTS RealTime-Glo MT Cell Viability Assay in HepG2 cells - 32 hour (AID 1224877); note: nearly all actives have a fitted effect of over 55% in size
# Summary of the method: as §1
# [13] = A CellTox Green Cytotoxicity Assay to monitor cytotoxicity in HepG2 cells - 24 hour (AID 1224878); note: nearly all actives have a fitted effect of over 45% in size; note: potency is the fitted concentration of half-maximal effect
# Summary of the method: as §6
# [14] = A CellTox Green Cytotoxicity Assay to monitor cytotoxicity in HepG2 cells - 40 hour (AID 1224879); note: nearly all actives have a fitted effect of over 40% in size
# Summary of the method: as §6
# [15] = qHTS RealTime-Glo MT Cell Viability Assay in HEK293 cells - 0 hour (AID 1224880); note: top concentration of the series differs between compounds; nearly all actives have a fitted effect of over 45% in size
# Summary of the method: as §5
# [16] = A CellTox Green Cytotoxicity Assay to monitor cytotoxicity in HEK293 cells - 24 hour (AID 1224875)
# Summary of the method: as §4
# [17] = A CellTox Green Cytotoxicity Assay to monitor cytotoxicity in HEK293 cells - 32 hour (AID 1224881); note: nearly all actives have a fitted effect of over 40% in size
# Summary of the method: as §4
# [18] = A CellTox Green Cytotoxicity Assay to monitor cytotoxicity in HEK293 cells - 0 hour (AID 1224869); note: nearly all actives have a fitted effect of over 50% in size
# Summary of the method: as §4
SMILES,Potency [1],outcome [2],Potency [3],Potency [4],Potency [5],Potency [6],Potency [7],Potency [8],Potency [9],max response [10],Potency [11],Potency [12],Potency [13],Potency [14],outcome [15],Potency [16],Potency [17],Potency [18]
CCCC1CCCCN1 (configuration not stated),inactive,inactive,inactive,inactive,inactive,inactive,inactive,inactive,inactive,5.87%,inactive,inactive,inactive,inactive,inactive,,,
C=CC(C)(CCC=C(C)C)OC(=O)c1ccccc1N (configuration not stated),inactive,inactive,inactive,inactive,inactive,inactive,inactive,inactive,,-1.39%,inactive,inactive,inactive,inactive,inactive,inactive,inactive,
CCCCC#N,inactive,inactive,inactive,inactive,inactive,inactive,inactive,inactive,inactive,,inactive,inactive,,inactive,inactive,inactive,inactive,inactive
NC(=O)CF,inactive,inactive,inactive,inactive,inactive,inactive,inactive,inactive,inactive,-4.69%,inactive,inactive,,inactive,inactive,,inactive,inactive
CC(Oc1cccc(Cl)c1)C(=O)O (configuration not stated),inactive,inactive,inactive,inactive,,inactive,inactive,inactive,inactive,9.01%,inactive,inactive,inactive,inactive,inactive,inactive,inactive,inactive
OC[P+](CO)(CO)CO,inactive,inactive,inactive,inactive,inactive,inactive,inactive,inactive,,5.15% and -10.7%,inactive,inactive,,inactive,inactive,inactive,,
Nc1cccc2ccccc12,inactive,inactive,inactive,inactive,,inactive,inactive,inactive,inactive,,inactive,inactive,inactive,inactive,inactive,inactive,,inactive
C=CC(=O)OCC,inactive,inactive,inactive,,inactive,inactive,inactive,inactive,inactive,-11.3%,inactive,inactive,inactive,inactive,inactive,inactive,,inactive
OCCCl,inactive,inactive,inactive,inactive,inactive,inactive,inactive,inactive,inactive,0.0487%,inactive,inactive,inactive,inactive,inactive,,,inactive
Cc1nnc(-c2ccccc2)c(=O)n1N,inactive,inactive,inactive,inactive,inactive,inactive,inactive,inactive,inactive,-13.2%,inactive,inactive,inactive,inactive,inactive,,inactive,inactive
C1CCNCC1,inactive,inactive,inactive,inactive,inactive,inactive,inactive,inactive,inactive,0.2%,inactive,inactive,inactive,inactive,inactive,,,inactive
CC(C)(c1ccccc1)c1cc(-n2nc3ccccc3n2)c(O)c(C(C)(C)c2ccccc2)c1,inactive,inactive,inactive,inactive,,inactive,inactive,inactive,,12.9%,inactive,inactive,inactive,inactive,inactive,,inactive,inactive
OCC1CO1 (configuration not stated),inactive,inactive,inactive,inactive,inactive,inactive,inactive,inactive,,0.843% and 1.08%,,inactive,44.4 µM (active),,inactive,inactive,inactive,inactive
CON(C)C(=O)Nc1ccc(Cl)cc1,inactive,inactive,inactive,inactive,inactive,inactive,inactive,inactive,,-13.1%,inactive,inactive,inactive,inactive,inactive,inactive,inactive,inactive
CNC(=O)Oc1cccc(N=CN(C)C)c1,inactive,inactive,inactive,inactive,,inactive,inactive,inactive,inactive,,inactive,inactive,inactive,inactive,inactive,inactive,inactive,inactive

# Reference: PubChem BioAssay (Tox21)
